Among all 77,000 compounds or so, about 4,600 (6%) were called active. Another 1% or so got no clear call; they are omitted. What follows is part of a selection rich in actives, with near analogues and random picks from the rest. Values without a mark were called inactive.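 How the source made its calls: active means mean inhibition above about 93%, with at least 55% of replicates each passing it (limit read from the data, passing the limit was not always enough); inconclusive means only one of those two conditions holds; inactive means neither condition holds.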
assay: growth inhibition of T. cruzi in host fibroblasts – cell-based, beta-gal Tulahuen parasites, NIH3T3 host, luminescence, primary screen (AID 624255); settings: T. cruzi beta-gal in NIH3T3, GalScreen luminescence, 90 h; at 8.34 µM; hits give high values

Question: Which inhibition does the source give for `COCC(=O)Nc1ccc2c(c1)[C@@H]1C[C@@H](CC(=O)N3CCN(C)CC3)O[C@H](CO)[C@@H]1O2` here?
Answer: -9.47%

Question: Which inhibition does the source give for `O=C(c1cccnc1)N1C[C@H]2[C@@H](c3ccccc31)[C@H](CO)N2C(=O)C1CC1` here?
Answer: 32.1%

Question: Which inhibition does the source give for `Cc1ccccc1-c1ccc([C@@H]2[C@H](CO)N3CCCCN(S(=O)(=O)c4ccc(F)cc4)C[C@@H]23)cc1` here?
Answer: 112% (active)

Question: For `OC[C@@H]1[C@H](c2ccc(C#Cc3ccccc3)cc2)[C@@H]2CN(Cc3cncnc3)CCCCN12`, which inhibition is on record?
Answer: 112% (active)

Question: For `C[C@@H]1CCCCO[C@H](CN(C)C(=O)Nc2ccc(C(F)(F)F)cc2)[C@@H](C)CN([C@@H](C)CO)C(=O)c2cc(NC(=O)Nc3cccc4ccccc34)ccc2O1`, which inhibition is on record?
Answer: 87.4%

Question: For `CC=Cc1ccc2n(c1=O)C[C@H]1[C@H](CO)[C@@H](C(=O)NCC3CC3)N(Cc3nccs3)[C@@H]21` (mixture of isomers), which inhibition is on record?
Answer: -71.1%

Question: For `C/C=C/c1ccc([C@@H]2[C@H](CO)N(C(C)=O)[C@H]2CN(CC)C(=O)CN(C)C)cc1`, which inhibition is on record?
Answer: 81.2%

Question: With `O=C(C1CCC1)N1CCCCN2[C@H](CO)[C@H](c3ccc(-c4ccncc4)cc3)[C@@H]2C1` as the compound, how does the inhibition read?
Answer: 99.7% (active)

Question: For `CNC[C@@H]1Oc2cc(C#CC3CCCC3)ccc2S(=O)(=O)N([C@@H](C)CO)C[C@@H]1C`, which inhibition is on record?
Answer: 61%

Question: Which inhibition does the source give for `COCc1cn(CC[C@H]2CC[C@H](NC(=O)Nc3ccc4c(c3)OCO4)[C@@H](CO)O2)nn1` here?
Answer: -12.8%

Question: Which inhibition does the source give for `COc1ccc(NC(=O)N(C)C[C@H]2OCCCC[C@H](C)Oc3ccc(NS(C)(=O)=O)cc3C(=O)N([C@H](C)CO)C[C@@H]2C)cc1` here?
Answer: 42.5%

Question: For `CCCNC(=O)N1[C@H](C#N)[C@@H](c2ccc(C3=CCCC3)cc2)[C@H]1CO`, which inhibition is on record?
Answer: -28.9%

Question: For `CCCC#Cc1ccc2c(c1)O[C@H](CN(C)C(=O)CC)[C@@H](C)CN([C@H](C)CO)S2(=O)=O`, which inhibition is on record?
Answer: 94.9% (active)

Question: Which inhibition does the source give for `COc1ccccc1C#Cc1ccc([C@@H]2[C@H](CO)N3CCCCN(C(=O)C4CC4)C[C@@H]23)cc1` here?
Answer: 110% (active)

Question: With `O=S(=O)(Cc1ccccc1)NCC[C@@H]1CC[C@@H](NS(=O)(=O)c2ccccc2)[C@@H](CO)O1` as the compound, how does the inhibition read?
Answer: -0.486%

Question: With `O=C(Nc1ccccc1)[C@@H]1[C@@H](CO)[C@@H]2Cn3c(cccc3=O)[C@@H]2N1C(=O)C1CC1` as the compound, how does the inhibition read?
Answer: 90.7%

Question: For `CCCN(C)C[C@@H]1Oc2cc(C#Cc3ccc(F)cc3)ccc2S(=O)(=O)N([C@H](C)CO)C[C@H]1C`, which inhibition is on record?
Answer: 100% (active)

Question: Which inhibition does the source give for `C[C@@H]1CN([C@H](C)CO)C(=O)c2cc(NS(=O)(=O)c3cccs3)ccc2O[C@@H](C)CCCCO[C@@H]1CN(C)S(=O)(=O)c1ccc(Cl)cc1` here?
Answer: 109% (active)

Question: Which inhibition does the source give for `Cc1ccc(S(=O)(=O)N(C)C[C@@H]2Oc3c(NC(=O)c4nc5ccccc5s4)cccc3C(=O)N([C@H](C)CO)C[C@@H]2C)cc1` here?
Answer: 110% (active)

Question: For `COc1ccc(-c2ccc3c(c2)[C@H]2[C@H](CCN2C(=O)C2CCOCC2)[C@H](CO)N3C)cc1`, which inhibition is on record?
Answer: 1.27%

Question: Which inhibition does the source give for `COc1ccccc1-c1ccc([C@@H]2[C@@H](CO)N3CCCCN(C(=O)c4ccncc4)C[C@@H]23)cc1` here?
Answer: 52.8%

Question: For `COc1ccc(S(=O)(=O)Nc2ccc3c(c2)C(=O)N([C@H](C)CO)C[C@H](C)[C@@H](CN(C)S(C)(=O)=O)OCCCC[C@@H](C)O3)cc1`, which inhibition is on record?
Answer: 50.1%

Question: For `COc1ccc(S(=O)(=O)N(C)C[C@H]2OCCCC[C@H](C)Oc3ccc(NS(=O)(=O)c4c(C)noc4C)cc3C(=O)N([C@@H](C)CO)C[C@@H]2C)cc1`, which inhibition is on record?
Answer: 23.4%

Question: With `Cn1cnc(S(=O)(=O)N2CCCCN3[C@@H](CO)[C@@H](c4ccc(C#CC5CCCC5)cc4)[C@@H]3C2)c1` as the compound, how does the inhibition read?
Answer: 54.8%

Question: With `O=C(C[C@@H]1CC[C@H]2[C@@H](COC[C@@H](O)CN2C(=O)c2ccc3c(c2)OCO3)O1)NC1CCCC1` as the compound, how does the inhibition read?
Answer: 27%

Question: Which inhibition does the source give for `CN(C)CCCNC(=O)C[C@H]1CC[C@H]2[C@@H](COC[C@H](O)CN2C(=O)c2ccncc2)O1` here?
Answer: -84.6%

Question: Which inhibition does the source give for `CN(C)C(=O)c1ccc(-c2ccc([C@@H]3[C@@H](CO)N4CCCCN(CC5CC5)C[C@H]34)cc2)cc1` here?
Answer: 11.3%

Question: For `Cn1cnc(S(=O)(=O)N2C[C@H](O)COC[C@@H]3O[C@H](CC(=O)NC4CCCC4)CC[C@H]32)c1`, which inhibition is on record?
Answer: 5.65%

Question: Which inhibition does the source give for `Cc1ccc(S(=O)(=O)N2C[C@H](O)COC[C@@H]3O[C@H](CC(=O)N[C@H]4CCN(Cc5ccccc5)C4)CC[C@H]32)cc1` here?
Answer: 51.3%

Question: With `C[C@@H]1CN([C@@H](C)CO)C(=O)c2ccccc2-c2ccccc2CO[C@H]1CN(C)C(=O)Nc1ccccc1` as the compound, how does the inhibition read?
Answer: 24.6%

Question: With `COc1cccc(C#Cc2ccc([C@@H]3[C@H](C#N)N[C@H]3CO)cc2)c1` as the compound, how does the inhibition read?
Answer: 101% (active)

Question: Which inhibition does the source give for `C[C@H](CO)N1C[C@H](C)[C@@H](CN(C)S(=O)(=O)c2cccc(F)c2)Oc2ncc(-c3cccc(F)c3)cc2C1=O` here?
Answer: 49.3%

Question: For `C/C=C/c1ccc2c(c1)O[C@H](CN(C)C(=O)Cc1ccncc1)[C@@H](C)CN([C@@H](C)CO)S2(=O)=O`, which inhibition is on record?
Answer: 20.3%

Question: Which inhibition does the source give for `CN1C(=O)c2cc(NC(=O)c3ccccc3)ccc2OC[C@@H]2O[C@H](CC(=O)NCC3CC3)CC[C@@H]21` here?
Answer: -30.4%

Question: With `COc1ccc(S(=O)(=O)Nc2ccc3c(c2)CC(=O)N([C@H](C)CO)C[C@H](C)[C@H](CN(C)Cc2ccc(C(F)(F)F)cc2)O3)cc1` as the compound, how does the inhibition read?
Answer: 75%

Question: For `O=S(=O)(NCC[C@H]1CC[C@@H](NS(=O)(=O)c2cccc(Cl)c2)[C@@H](CO)O1)c1cccc(F)c1`, which inhibition is on record?
Answer: 11.3%

Question: Which inhibition does the source give for `O=C(NC1CCCC1)[C@H]1[C@H](CO)[C@H]2Cn3c(cccc3=O)[C@H]2N1C(=O)NC1CCCC1` here?
Answer: -32.8%

Question: For `CN(C)CC#Cc1ccc([C@H]2[C@@H](CO)N(C(=O)C3CCC3)[C@H]2C#N)cc1`, which inhibition is on record?
Answer: 69.2%

Question: For `COc1ccc(NC(=O)N(C)C[C@@H]2Oc3c(NC(=O)NC4CCCCC4)cccc3C(=O)N([C@@H](C)CO)C[C@@H]2C)cc1`, which inhibition is on record?
Answer: 99.3% (active)

Question: With `CCC(=O)N(C)C[C@H]1Oc2cc(C#CC3CCCC3)ccc2S(=O)(=O)N([C@H](C)CO)C[C@@H]1C` as the compound, how does the inhibition read?
Answer: 86.4%

Question: Which inhibition does the source give for `Cc1noc(C)c1NC(=O)Nc1ccc2c(c1)C(=O)N([C@H](C)CO)C[C@@H](C)[C@@H](CN(C)S(=O)(=O)c1ccc(Cl)cc1)OCCCC[C@H](C)O2` here?
Answer: 55.2%

Question: Which inhibition does the source give for `COc1ccc(S(=O)(=O)N[C@@H]2CC[C@H](CC(=O)N3CCc4ccccc4C3)O[C@H]2CO)cc1` here?
Answer: 16.5%

Question: With `O=S(=O)(c1ccccc1)N1CC[C@@H]2[C@@H](CO)Nc3ccc(C#Cc4cccc(F)c4)cc3[C@@H]21` as the compound, how does the inhibition read?
Answer: 105% (active)

Question: For `O=C(C[C@H]1CC[C@H]2[C@@H](COC[C@H](O)CN2C(=O)c2ccccn2)O1)N1CCN(c2ccccc2)CC1`, which inhibition is on record?
Answer: -3.75%

Question: With `N#C[C@@H]1[C@@H](c2ccc(-c3ccccc3)cc2)[C@@H](CO)N1C(=O)Cc1ccccc1` as the compound, how does the inhibition read?
Answer: 31%

Question: Which inhibition does the source give for `C[C@H]1CN([C@@H](C)CO)C(=O)CCCn2nncc2CO[C@H]1CN(C)Cc1ccccc1` here?
Answer: -4.75%

Question: Which inhibition does the source give for `CCCC#Cc1ccc([C@H]2[C@@H](CO)N3CCCCN(C(=O)c4ccc5c(c4)OCO5)C[C@@H]23)cc1` here?
Answer: 50.9%

Question: Which inhibition does the source give for `COCC#Cc1cnc2c(c1)C(=O)N([C@@H](C)CO)C[C@@H](C)[C@@H](CN(C)C(=O)c1cccnc1)O2` here?
Answer: 71.4%

Question: With `N#C[C@@H]1[C@@H](c2ccc(-c3ccccc3F)cc2)[C@@H](CO)N1C(=O)C1CC1` as the compound, how does the inhibition read?
Answer: 71.7%

Question: For `CC(C)NC(=O)Nc1ccc2c(c1)C(=O)N([C@H](C)CO)C[C@@H](C)[C@@H](CN(C)S(=O)(=O)c1ccc(Cl)cc1)OCCCC[C@H](C)O2`, which inhibition is on record?
Answer: 55%

Question: Which inhibition does the source give for `O=C(Nc1ccccc1)N1CCCCN2[C@H](CO)[C@@H](c3ccc(-c4ccccc4F)cc3)[C@H]2C1` here?
Answer: 45.9%

Question: With `CC(=O)N1[C@H](CNC(=O)C2CC2)[C@@H](c2ccc(-c3cccc(F)c3)cc2)[C@@H]1CO` as the compound, how does the inhibition read?
Answer: 98.8% (active)

Question: For `CN1C(=O)c2cc(NC(=O)Nc3ccccc3Cl)ccc2OC[C@H]2O[C@@H](CC(=O)O)CC[C@H]21`, which inhibition is on record?
Answer: 15.3%

Question: With `CN(C)C(=O)C[C@@H]1CC[C@H]2[C@@H](COC[C@H](O)CN2C(=O)c2ccncc2)O1` as the compound, how does the inhibition read?
Answer: 24.8%

Question: With `COc1ccc(C#Cc2cnc3c(c2)C(=O)N([C@H](C)CO)C[C@H](C)[C@@H](CN(C)C)O3)cc1` as the compound, how does the inhibition read?
Answer: 29.3%

Question: Which inhibition does the source give for `COCC(=O)N1CCCCN2[C@H](CO)[C@@H](c3ccc(-c4ccc(OC)cc4)cc3)[C@@H]2C1` here?
Answer: 4.91%

Question: Which inhibition does the source give for `O=C(Nc1ccccc1)N[C@@H]1CC[C@H](CCNS(=O)(=O)c2ccccc2F)O[C@@H]1CO` here?
Answer: -32.8%

Source: PubChem BioAssay AID624255 (Broad Institute, 2012)
